Laboratory results: the supplement of paper PMC11732987, “Enantioselective OTUD7B fragment discovery through chemoproteomics screening and high-throughput optimisation” (Communications Chemistry, 2025)

Legend:
Assay in all cases: log2 ratio of Biotin-Ahx-Ub-VS probe labelling (fragment/DMSO); higher = less target engagement (more negative = stronger competition), active = hit call of the paper (q ≤ 0.05, log2 ratio ≤ -1)
Details in all cases: compound concentration: 200 uM; treatment time: 3 h
[1] = target: T1, USP19 (UniProt O94966)
T1 sequence (whole entry): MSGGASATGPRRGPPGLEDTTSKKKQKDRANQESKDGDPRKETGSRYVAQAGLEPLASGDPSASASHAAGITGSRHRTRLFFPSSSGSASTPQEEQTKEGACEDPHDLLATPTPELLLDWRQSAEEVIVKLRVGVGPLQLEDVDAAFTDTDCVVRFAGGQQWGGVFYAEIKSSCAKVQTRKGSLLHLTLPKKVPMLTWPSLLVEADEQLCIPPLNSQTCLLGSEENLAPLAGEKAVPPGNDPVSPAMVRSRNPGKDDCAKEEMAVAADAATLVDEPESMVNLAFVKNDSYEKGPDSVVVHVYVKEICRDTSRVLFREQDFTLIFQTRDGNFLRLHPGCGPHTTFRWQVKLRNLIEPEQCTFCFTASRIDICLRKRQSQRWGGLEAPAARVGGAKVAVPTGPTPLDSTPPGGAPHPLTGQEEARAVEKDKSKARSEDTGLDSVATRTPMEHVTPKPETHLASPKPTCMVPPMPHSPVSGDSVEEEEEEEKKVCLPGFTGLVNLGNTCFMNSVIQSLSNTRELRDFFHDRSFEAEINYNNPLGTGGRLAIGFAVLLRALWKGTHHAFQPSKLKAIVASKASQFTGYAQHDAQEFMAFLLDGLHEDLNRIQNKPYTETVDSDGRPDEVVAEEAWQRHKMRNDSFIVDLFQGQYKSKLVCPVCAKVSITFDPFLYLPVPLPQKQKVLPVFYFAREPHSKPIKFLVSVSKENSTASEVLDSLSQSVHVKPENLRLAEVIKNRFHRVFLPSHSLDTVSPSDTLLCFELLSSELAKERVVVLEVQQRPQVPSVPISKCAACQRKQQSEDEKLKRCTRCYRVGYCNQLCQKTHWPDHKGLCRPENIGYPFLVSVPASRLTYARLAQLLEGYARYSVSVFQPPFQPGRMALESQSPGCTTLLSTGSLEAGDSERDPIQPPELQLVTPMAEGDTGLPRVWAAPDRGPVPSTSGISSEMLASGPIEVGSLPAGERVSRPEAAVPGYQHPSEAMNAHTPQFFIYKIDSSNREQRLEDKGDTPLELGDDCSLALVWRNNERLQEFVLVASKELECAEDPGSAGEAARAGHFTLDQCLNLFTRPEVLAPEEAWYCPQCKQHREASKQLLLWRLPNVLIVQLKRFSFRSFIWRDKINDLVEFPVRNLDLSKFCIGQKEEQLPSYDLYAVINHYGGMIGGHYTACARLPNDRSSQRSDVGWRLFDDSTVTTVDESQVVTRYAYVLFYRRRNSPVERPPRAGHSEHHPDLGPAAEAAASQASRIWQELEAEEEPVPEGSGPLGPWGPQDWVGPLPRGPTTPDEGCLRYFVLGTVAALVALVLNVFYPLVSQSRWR
Summary of the method: (§1)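 Labelling with Biotin-Ahx-Ub-VS (0.5 µM final, 1 h) followed a 3 h triplicate treatment of HEK293T lysate (495 µg per sample, Tris/CHAPS/IGEPAL buffer with protease inhibitors) with fragment at 200 µM or vehicle. Labelled DUBs were NeutrAvidin-enriched, digested with LysC and trypsin, and run by diaPASEF LC-MS/MS. The values, average log2 fragment/vehicle ratios by unpaired t-test, come from global-median-normalised Spectronaut label-free quantities. Proteins with ≥2 unique peptides were used.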

[2] = target: USP24 (UniProt Q9UPU5)
USP24, sequence (Q9UPU5 whole entry): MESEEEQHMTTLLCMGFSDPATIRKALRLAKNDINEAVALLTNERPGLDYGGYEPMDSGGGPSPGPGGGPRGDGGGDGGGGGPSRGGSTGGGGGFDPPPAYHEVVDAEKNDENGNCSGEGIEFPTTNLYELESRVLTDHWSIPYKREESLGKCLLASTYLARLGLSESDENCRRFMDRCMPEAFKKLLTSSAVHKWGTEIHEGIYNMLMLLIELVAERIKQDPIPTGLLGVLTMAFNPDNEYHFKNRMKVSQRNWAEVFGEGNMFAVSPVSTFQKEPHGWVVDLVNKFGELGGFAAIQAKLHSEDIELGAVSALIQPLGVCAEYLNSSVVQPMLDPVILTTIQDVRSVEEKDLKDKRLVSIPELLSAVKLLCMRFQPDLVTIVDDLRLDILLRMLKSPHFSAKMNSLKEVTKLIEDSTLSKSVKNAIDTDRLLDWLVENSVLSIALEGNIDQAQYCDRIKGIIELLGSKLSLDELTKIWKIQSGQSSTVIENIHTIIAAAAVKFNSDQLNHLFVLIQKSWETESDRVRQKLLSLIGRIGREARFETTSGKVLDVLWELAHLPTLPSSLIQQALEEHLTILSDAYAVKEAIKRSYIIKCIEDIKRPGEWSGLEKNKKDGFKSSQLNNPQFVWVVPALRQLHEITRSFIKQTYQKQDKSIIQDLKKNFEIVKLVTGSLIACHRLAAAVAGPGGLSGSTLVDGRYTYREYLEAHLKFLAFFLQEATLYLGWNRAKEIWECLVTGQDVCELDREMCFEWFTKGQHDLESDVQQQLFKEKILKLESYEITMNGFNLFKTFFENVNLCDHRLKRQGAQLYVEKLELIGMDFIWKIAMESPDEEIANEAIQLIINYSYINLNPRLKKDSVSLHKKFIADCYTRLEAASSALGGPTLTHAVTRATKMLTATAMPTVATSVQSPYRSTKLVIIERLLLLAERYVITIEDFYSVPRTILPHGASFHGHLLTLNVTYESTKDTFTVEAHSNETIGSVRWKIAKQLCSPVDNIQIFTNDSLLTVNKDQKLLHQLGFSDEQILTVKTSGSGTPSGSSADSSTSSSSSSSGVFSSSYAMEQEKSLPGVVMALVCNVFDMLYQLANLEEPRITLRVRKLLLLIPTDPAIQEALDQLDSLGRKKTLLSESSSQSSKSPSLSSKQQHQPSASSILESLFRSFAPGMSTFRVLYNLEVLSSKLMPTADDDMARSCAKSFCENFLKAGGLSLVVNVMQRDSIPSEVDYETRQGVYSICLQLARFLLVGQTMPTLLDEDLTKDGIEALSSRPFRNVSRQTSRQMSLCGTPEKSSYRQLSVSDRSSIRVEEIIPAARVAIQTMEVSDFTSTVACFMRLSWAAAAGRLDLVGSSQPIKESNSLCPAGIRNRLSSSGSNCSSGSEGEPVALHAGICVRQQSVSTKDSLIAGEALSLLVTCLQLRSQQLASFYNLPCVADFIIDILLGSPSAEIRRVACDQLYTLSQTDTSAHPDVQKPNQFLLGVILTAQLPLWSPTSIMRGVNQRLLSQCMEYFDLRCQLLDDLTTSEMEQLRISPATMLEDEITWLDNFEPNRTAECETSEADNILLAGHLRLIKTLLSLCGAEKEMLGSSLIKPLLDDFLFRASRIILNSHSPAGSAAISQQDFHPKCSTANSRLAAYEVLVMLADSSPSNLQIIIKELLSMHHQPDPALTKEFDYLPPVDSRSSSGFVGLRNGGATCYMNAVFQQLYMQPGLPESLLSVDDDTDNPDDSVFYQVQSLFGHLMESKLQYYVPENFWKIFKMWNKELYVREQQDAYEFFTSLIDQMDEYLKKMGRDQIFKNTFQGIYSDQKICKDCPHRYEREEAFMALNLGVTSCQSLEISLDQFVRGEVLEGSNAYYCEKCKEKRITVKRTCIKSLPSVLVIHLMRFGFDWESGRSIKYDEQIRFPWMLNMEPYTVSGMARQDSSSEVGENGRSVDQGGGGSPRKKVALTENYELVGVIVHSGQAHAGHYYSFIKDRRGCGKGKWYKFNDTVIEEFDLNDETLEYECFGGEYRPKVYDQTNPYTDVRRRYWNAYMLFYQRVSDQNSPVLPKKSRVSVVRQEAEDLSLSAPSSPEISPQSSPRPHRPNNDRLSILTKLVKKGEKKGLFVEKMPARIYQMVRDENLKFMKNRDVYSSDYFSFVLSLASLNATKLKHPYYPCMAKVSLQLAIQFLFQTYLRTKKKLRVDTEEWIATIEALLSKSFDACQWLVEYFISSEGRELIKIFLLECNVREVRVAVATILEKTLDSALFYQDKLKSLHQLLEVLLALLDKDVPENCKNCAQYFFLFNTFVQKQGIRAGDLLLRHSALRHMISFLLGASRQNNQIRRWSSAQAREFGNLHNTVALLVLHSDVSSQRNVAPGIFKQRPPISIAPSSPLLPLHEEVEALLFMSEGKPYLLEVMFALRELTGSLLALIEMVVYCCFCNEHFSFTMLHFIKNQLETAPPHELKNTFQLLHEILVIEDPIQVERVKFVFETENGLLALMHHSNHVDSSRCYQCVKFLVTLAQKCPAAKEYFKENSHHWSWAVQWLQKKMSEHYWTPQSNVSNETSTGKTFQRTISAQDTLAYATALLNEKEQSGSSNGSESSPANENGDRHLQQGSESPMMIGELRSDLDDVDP
Summary of the method: as §1

[3] = target: T2, USP25 (UniProt Q9UHP3)
T2 sequence (whole entry): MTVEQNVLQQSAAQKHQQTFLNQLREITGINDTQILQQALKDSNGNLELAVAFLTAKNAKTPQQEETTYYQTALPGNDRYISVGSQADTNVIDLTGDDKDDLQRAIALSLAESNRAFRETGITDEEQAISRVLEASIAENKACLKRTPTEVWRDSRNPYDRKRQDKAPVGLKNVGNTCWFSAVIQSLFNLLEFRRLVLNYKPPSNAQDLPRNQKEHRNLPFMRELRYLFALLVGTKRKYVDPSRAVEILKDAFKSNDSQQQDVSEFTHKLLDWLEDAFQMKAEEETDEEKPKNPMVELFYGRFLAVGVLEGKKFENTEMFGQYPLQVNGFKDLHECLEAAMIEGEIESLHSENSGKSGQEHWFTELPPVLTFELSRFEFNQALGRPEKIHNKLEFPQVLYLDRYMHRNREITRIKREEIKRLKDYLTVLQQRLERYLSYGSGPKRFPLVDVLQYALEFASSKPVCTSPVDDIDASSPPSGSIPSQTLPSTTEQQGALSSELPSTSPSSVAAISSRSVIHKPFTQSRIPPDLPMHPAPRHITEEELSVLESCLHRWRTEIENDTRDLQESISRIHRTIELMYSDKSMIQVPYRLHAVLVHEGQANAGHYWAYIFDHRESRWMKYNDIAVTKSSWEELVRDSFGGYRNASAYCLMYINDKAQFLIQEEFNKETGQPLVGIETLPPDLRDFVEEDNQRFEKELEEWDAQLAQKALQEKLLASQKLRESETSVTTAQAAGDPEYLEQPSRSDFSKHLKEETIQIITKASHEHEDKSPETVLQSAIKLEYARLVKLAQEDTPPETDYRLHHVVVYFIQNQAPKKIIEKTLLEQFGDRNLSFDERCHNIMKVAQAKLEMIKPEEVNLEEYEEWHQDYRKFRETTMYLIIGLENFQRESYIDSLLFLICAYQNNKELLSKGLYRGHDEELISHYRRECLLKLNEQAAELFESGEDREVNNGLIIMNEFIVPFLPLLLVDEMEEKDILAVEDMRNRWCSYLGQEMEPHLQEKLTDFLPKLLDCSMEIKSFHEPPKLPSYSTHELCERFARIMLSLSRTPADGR
Summary of the method: as §1

[4] = target: T3, USP28 (UniProt Q96RU2)
T3 sequence (whole entry): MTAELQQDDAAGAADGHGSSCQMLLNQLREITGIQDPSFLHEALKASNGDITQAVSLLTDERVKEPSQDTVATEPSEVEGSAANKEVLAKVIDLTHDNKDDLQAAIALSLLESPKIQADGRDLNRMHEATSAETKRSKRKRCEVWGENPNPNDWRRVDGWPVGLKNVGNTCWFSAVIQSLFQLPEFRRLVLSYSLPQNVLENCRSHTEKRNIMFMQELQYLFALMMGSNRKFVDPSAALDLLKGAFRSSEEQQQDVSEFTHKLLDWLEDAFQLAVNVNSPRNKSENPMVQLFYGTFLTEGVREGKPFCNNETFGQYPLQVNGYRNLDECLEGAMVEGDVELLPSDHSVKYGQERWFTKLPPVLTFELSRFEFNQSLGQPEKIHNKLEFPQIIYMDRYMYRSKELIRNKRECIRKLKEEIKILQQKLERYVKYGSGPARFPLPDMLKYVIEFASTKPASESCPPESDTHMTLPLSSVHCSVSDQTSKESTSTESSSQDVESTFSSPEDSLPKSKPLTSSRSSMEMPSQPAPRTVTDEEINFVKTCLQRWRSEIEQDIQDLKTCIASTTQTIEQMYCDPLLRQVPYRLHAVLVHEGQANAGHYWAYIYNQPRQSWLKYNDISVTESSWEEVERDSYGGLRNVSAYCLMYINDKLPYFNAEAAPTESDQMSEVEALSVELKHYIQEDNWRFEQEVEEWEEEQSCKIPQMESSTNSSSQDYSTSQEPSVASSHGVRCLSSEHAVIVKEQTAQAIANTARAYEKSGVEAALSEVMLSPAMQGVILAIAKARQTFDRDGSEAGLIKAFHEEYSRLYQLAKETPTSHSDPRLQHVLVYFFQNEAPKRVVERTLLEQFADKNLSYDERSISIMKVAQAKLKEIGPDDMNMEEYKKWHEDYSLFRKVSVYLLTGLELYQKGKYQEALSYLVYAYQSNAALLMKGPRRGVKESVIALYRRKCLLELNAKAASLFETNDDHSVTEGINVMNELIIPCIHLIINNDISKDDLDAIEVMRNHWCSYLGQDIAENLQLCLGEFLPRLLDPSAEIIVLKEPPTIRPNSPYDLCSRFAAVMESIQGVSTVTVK
Summary of the method: as §1

Measured: log2 ratio of Biotin-Ahx-Ub-VS probe labelling

O=C(CCl)N1CCC(c2nc3ccccc3o2)CC1
inactive: [1] -0.537 | [2] -0.503 | [3] -0.466 | [4] -0.736
